High-throughput results deposited in PubChem by several laboratories.
Measles CPE = protection of cells from measles virus | 1.5% of 140,000 active | protection (pct of control), % at 4 µM | Measles virus-infected cells, CPE protection, absorbance; in the data active = protection mostly above about 24%, no sharp cut-off; inactive = mostly below about 26%
PostGolgi ctrl = growth of the yeast control strain, post-Golgi counter-screen. 5% of 98,000 active. inhibition, % at 10 µM. efflux-deficient yeast background strain, growth absorbance A615, 16 h
MT1-MMP txn act = MT1-MMP promoter transcription activation; HT1080 MT1-MMP promoter luciferase reporter, luminescence, overnight; stronger effect = higher value; activation factor at 10 µM; 0.16% of 86,000 active; AID 750;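 active = activation factor of at least 2 for MT1-MMP transcription at 10 µM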
PostGolgi yeast = growth inhibition of a yeast mutant, post-Golgi transport screen | post-Golgi transport phenotypic cell assay | inhibition, % at 10 µM | 0.9% of 98,000 active | AID 739;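 also: yeast cells grown in 1536-well plates; yeast grown about 18 h at 30C before absorbance read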
The depositor's hits bear a star; . = no result given. The list is not random: actives were taken first. Their share in the collection is about 5.3%. Rule as the data show it, unless noted: active = inhibition above about 30%; inactive = the rest.

SMILES	Measles CPE	PostGolgi ctrl	MT1-MMP txn act	PostGolgi yeast
Nc1cc(-c2ccc(Br)cc2)nn1S(=O)(=O)c1cccc2nsnc12	4.7	83.1*	.	44.1*
Cc1ccc(Cl)cc1N1CCN(Cc2nnnn2Cc2ccco2)CC1	29.8	38.3*	0.9	3.7
COC(=O)c1ccc(CSc2nnnn2Cc2ccccc2)cc1	8.0	20.3	1.1	3.0
CC(C)(C)C1CCC(=NNC(=O)C(=O)NC2CCCCC2)CC1 (centres undefined)	13.3	.	.	.
CCn1c(CNC(=O)COc2ccc(C(C)C)cc2)nnc1SCC(=O)Nc1ccccc1F	8.1	3.4	.	5.1
C=CCn1c(SCc2c(C)noc2C)nc2sc3c(c2c1=O)CCCC3	0.8	14.8	1	-3.3
CCOc1ccc(N(CC(=O)NCC2CCCO2)S(=O)(=O)c2ccc(SC)cc2)cc1 (centres undefined)	2.4	6.8	1.2	-6.6
O=C(NN1C(=O)c2ccccc2C1=O)C1C2CCCCC21 (centres undefined)	29.1	.	.	.
Cc1cccc(-c2nnc(-c3cccc(NC(=O)Cc4cccs4)c3)o2)c1	25.0	25.7	.	81.4*
Cc1ccc(S(=O)(=O)N(C)C)cc1NC(=S)NC(=O)C12CC3CC(CC(C3)C1)C2	18.8	.	.	.
Cc1cc(C)n(C(=O)c2sc3cc(F)ccc3c2Cl)n1	7.1	.	.	.
Cc1nn2c(-c3ccc(Cl)cc3Cl)nnc2s1	15.4	33.5*	1	-20.9
COc1ccccc1-c1ccc(NC2CCCC2)nn1	21.0	.	2.1*	.
Cc1ccc(CNC(=O)/C(C#N)=C/c2ccc(C)s2)cc1	20.3*	-10.6	.	2.1
COc1cc(=O)[nH]c(SCc2c(F)c(F)c(F)c(F)c2F)n1	10.4	52.8*	1.1	11.4
CCNC(=S)Nc1ccc(Cl)c(C(F)(F)F)c1	6.6	.	.	.
O=C1CC(c2ccccc2)Cc2nc(N3CCc4ccccc4C3)ncc21 (centres undefined)	4.3	45.8*	1	5.1
Cc1ccccc1-n1c(SCC(=O)NC(N)=O)nc2sc(-c3ccccc3)cc2c1=O	16.7	.	.	.
Cc1cc(/C=N/n2cnnc2)c(C)n1-c1ccc(Cl)cc1Cl	14.1	36.7*	0.9	2.0
CC(C)c1nnc(SCC(=O)N2CCc3ccccc32)n1C	28.7*	.	1.1	.
O=C(c1cccs1)N1CCCC(c2ccccc2)C1 (centres undefined)	19.8	36.9*	1.3	-1.6
CNc1nc(SCc2ccccc2Cl)nc2c1CCCC2	3.1	44.9*	.	16.5
Cc1oc2c(c1C(=O)c1ccc(Cl)cc1)C(=O)C(=O)c1ccccc1-2	0.4	58.4*	.	45.0*
Cc1ccccc1C(=O)N/N=C/c1ccc([N+](=O)[O-])s1	43.6*	22.7	.	4.0
O=C(CNC(=S)N(Cc1ccccc1)Cc1cccnc1)NC1CC1	13.4	.	.	.
SMILES	Measles CPE	PostGolgi ctrl	MT1-MMP txn act	PostGolgi yeast
O=C(CN(CC1CCCO1)C(=O)CNS(=O)(=O)c1ccc(Cl)cc1)NCCc1ccccc1 (centres undefined)	4.4	-3.1	1.2	8.4
CCCOc1ccc(C2NC(=S)NC(C)=C2C(=O)c2ccccc2)cc1OC (centres undefined)	12.5	.	.	.
CCN(CC)c1ccc2cc(-c3nnc(-c4ccc(Br)cc4)o3)c(=O)oc2c1	.	.	1.3	.
N#Cc1c(N)nc(SCc2ccncc2)c(C#N)c1-c1cccs1	3.1	48.6*	1	-1.9
Cc1cc(NCCCn2ccnc2)n2ncc(-c3ccc(Cl)cc3)c2n1	21.6	47.4*	.	6.5
O=C(NCc1ccco1)c1cnn2c1NC(c1ccc(Br)cc1)CC2C(F)(F)F (centres undefined)	21.3	37.5*	1.1	-3.2
Cc1ccc(-c2nnc(N3CCN(c4ccccn4)CC3)c3ccccc23)cc1	12.4	56.6*	0.9	-0.2
Cc1ccccc1C(=O)NC(=S)Nc1sc2c(c1C#N)CCC(C)C2 (centres undefined)	58.9*	6.7	.	1.9
COc1ccc(N(C)C(=O)c2onc3c2CCCC3)cc1	5.7	.	.	.
CNC(=O)NC(=O)CSc1nc2cc(C(=O)OC)ccc2c(=O)n1-c1ccccc1	10.7	-5.5	1.1	9.8
C(=N\c1ncnc2sccc12)/NOCc1ccccc1	3.3	65.8*	.	21.8
Cc1ccc(C(=O)O/N=C(\N)c2nonc2N)cc1	6.0	.	.	.
O=C(CN1CCNCC1)Nc1ccc(Oc2ccccc2)cc1	3.4	39.2*	1.3	4.7
COC(=O)C1=CN(CCCN2CCCC2=O)C=C(C(=O)OC)C1c1ccccc1C(F)(F)F	17.6	3.5	1.1	35.6*
O=C(Nc1ccccc1C(=O)NC(Cc1c[nH]c2ccccc12)C(=O)O)c1ccco1 (centres undefined)	5.1	-10.2	1.2	2.8
